TSHR antagonist = Antagonists of the Thyroid Stimulating Hormone Receptor: HTS campaign. Thyrotropin receptor (Homo sapiens), P16473. activity change, negative = inhibition, % at 11.5 µM. AID 504810, 2011. TSHR-expressing cells, TSH-stimulated cAMP HTRF, 2 h; active compounds read low. 330,000 tested, 0.2% active;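 active = activity change below a set negative limit, meaning inhibition stronger than a set level, cut at about -70% in these data; inconclusive = activity change between two set negative limits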
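Antagonism was scored as loss of TSH-driven cAMP in TSHR cells, stimulated with 4nM TSH (EC80) for 2 hours at 37 deg C and detected by homogeneous HTRF competition immunoassay.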
PTAP TSG101 blk = qHTS Assay for Iinhibitors of HIV-1 Budding by Blocking the Interaction of PTAP/TSG101. Fluorescence polarization, FITC-PTAP peptide / Tsg101 binding. Tumor susceptibility gene 101 protein (Homo sapiens), Q99816. 340,000 tested, under 10 active. AID 493005, 2010. Potency, µM (titrated, usually from 115 µM), hits mostly inhibitors; active = well fitted inhibition curve with a large enough effect in the main read-out, with a control signal flat, not every such curve was filed as active; inconclusive = small, poorly fitted or top-dose-only effect, or effect the other way, or a change in a side signal; inactive = no such curve, though single readings can be large or run the other way
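Fluorescence polarization binding of Tsg101 binding domain (10 uM final) to FITC-labeled PTAP peptide (50 nM final) in HEPES pH 7.5 buffer with NaCl, Tween 20, EDTA, TCEP. Compounds added before peptide; binding 20 min at RT.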
PLK1 PBD inh = qHTS for Inhibitors of PLK1-PDB (polo-like kinase 1 - polo-box domain): Primary Screen; Serine/threonine-protein kinase PLK1 (Homo sapiens), P53350; Plk1 PBD binding of FITC phosphopeptide, fluorescence polarization; Potency, µM, actives largely listed as inhibitors; 360,000 tested, 2.8% active; AID 720504, 2013; also: series mostly up to about 57 µM; nearly all actives have a fitted effect of over 65% in size
VDR inh = Inhibitors of the vitamin D receptor (VDR): qHTS. Potency, µM, hits mostly inhibitors. VDR-SRC2-3 peptide fluorescence polarization, 2 h. 400,000 tested, 0.93% active
Target sequence (P11473 whole entry, looked up): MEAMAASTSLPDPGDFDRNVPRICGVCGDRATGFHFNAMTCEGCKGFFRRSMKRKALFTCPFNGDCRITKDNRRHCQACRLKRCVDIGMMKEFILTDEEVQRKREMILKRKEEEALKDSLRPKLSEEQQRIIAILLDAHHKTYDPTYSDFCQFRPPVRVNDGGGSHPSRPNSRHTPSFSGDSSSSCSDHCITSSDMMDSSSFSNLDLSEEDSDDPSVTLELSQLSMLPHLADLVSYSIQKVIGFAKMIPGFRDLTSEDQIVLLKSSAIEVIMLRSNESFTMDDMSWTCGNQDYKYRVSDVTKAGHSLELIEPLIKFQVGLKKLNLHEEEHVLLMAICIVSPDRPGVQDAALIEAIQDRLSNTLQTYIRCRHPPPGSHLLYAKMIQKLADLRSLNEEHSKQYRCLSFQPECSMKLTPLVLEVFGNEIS
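Signal is fluorescence polarization, reporting how far test compounds block the interaction of VDR with the SRC2-3 coregulator peptide after a 2 h room-temperature incubation.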
uPA generation = qHTS for Inhibitors of Cell Surface uPA Generation; cell surface uPA generation assay, qHTS; Potency, µM (top dose mostly 38.3 µM), hits mostly inhibitors; 330,000 tested, 0.31% active; AID 540303, 2011; active = well fitted inhibition curve with a large enough effect; inconclusive = small, poorly fitted or top-dose-only effect; inactive = no such curve, though single readings can be large or run the other way; tested in mouse RAW 264.7 cells; also: nearly all actives have a fitted effect of over 55% in size
Numbers stand for hits; – = inactive; ? = inconclusive; · = no result given; ! = repeats disagree. Sampled rows, rich in hits. Any-hit rate of the full collection: about 3.1%. Unless noted, calls follow the shape of the dose curve; as a rule, active = well fitted curve in the direction sought with a large enough effect; inconclusive = small, poorly fitted or top-dose-only effect, or another doubt; inactive = no such curve, though single readings can be large; an effect the other way counts as inactive or inconclusive.

SMILES	TSHR antagonist	PTAP TSG101 blk	PLK1 PBD inh	VDR inh	uPA generation
c1csc(-c2nn3c(C4COc5ccccc5O4)nnc3s2)c1 (centres undefined)	–	–	24µM	?	–
CCOC(=O)CNC(=O)CSc1nc(-c2cccc(C)c2)ns1	–	–	10.6µM	79.4µM	–
CC(=O)Nc1ccc(NC(=O)C2(C)CC2(Cl)Cl)cc1 (centres undefined)	–	–	21µM	79µM	–
O=C(NC1(C(F)(F)F)NC(=O)N(CCc2ccccc2)C1=O)c1ccccc1Cl (centres undefined)	·	·	·	–	·
CCc1cccc2c(C(=S)N3CCCC3)c[nH]c12	–	–	–	–	–
CCOc1ccc(C(=O)CCN2CCCCC2)cc1	–	–	?	?	–
COc1cc(/C=C/C(=O)Nc2ccc(C)cc2)cc(OC)c1OC	–	–	–	–	–
O=C(NC(NC(=S)Nc1ccccc1C(=O)O)C(Cl)(Cl)Cl)c1ccccc1 (centres undefined)	–	–	6µM	79µM	–
Nc1c(Cl)cnn(-c2ccccc2)c1=O	·	–	–	–	–
CCCCn1c(NC(=O)CC)c(C#N)c2nc3ccccc3nc21	–	–	–	–	–
Cc1ccc(OCCOCCOc2cccc3cccnc23)c(Br)c1	–	–	27µM	–	–
Cc1cc(NC(=O)CCCn2c(C)c3cnn(-c4ccccc4)c(=O)c3c2C)ccc1Br	·	·	·	–	·
CC(C)(CO)C(O)C(=O)NCCCC(=O)O (centres undefined)	·	·	·	–	·
CC(C)Oc1ccc(CNCC2(O)CCOC(C)(C)C2)cc1 (centres undefined)	–	–	30µM	–	–
COc1ccc(CNc2ncnc3ccc(-c4c(C)noc4C)cc23)c(OC)c1	·	·	·	–	·
COc1ccccc1NS(=O)(=O)c1cc(NC(=O)C2CCCC2)ccc1N1CCOCC1	–	–	15µM	?	–
CN(C)c1cccc(C(=O)NCc2ccc3c(c2)OCO3)c1	–	–	–	–	–
COc1ccc(NC(=O)NCc2ccco2)c(OC)c1	–	–	12µM	?	–
COc1ccc(/C=C2\SC(=S)NC2=O)cc1OS(=O)(=O)c1ccc(NC(C)=O)cc1	?	–	?	–	–
COc1ccccc1C(=O)Nc1ccc2nc(SCCOc3ccccc3C)sc2c1	·	·	·	–	·
CCOC(=O)c1nn(-c2ccccc2)c(=O)c2c(N)scc12	–	–	2.67µM	–	–
Cc1ncc(CO)c(/C=N/NC(=S)Nc2ccc(C(C)C)cc2)c1O	–	–	11.9µM	?	–
CC(=O)c1ccc(N2C(=O)N(Cc3ccccc3C#N)c3ccccc3S2(=O)=O)cc1	·	·	·	–	·
CN(C)S(=O)(=O)c1cccc(NC(=O)C2CCCN(C(=O)c3ccc(Cl)cc3)C2)c1 (centres undefined)	·	·	–	·	·
N#Cc1ccc(CN2CCN(C(=O)C3CC(=O)N(c4ccc5c(c4)OCCO5)C3)CC2)cc1 (centres undefined)	·	·	–	·	·
SMILES	TSHR antagonist	PTAP TSG101 blk	PLK1 PBD inh	VDR inh	uPA generation
Clc1ccccc1-c1nnc2sc(-c3ccc4c(c3)OCO4)nn12	–	–	4.7µM	?	·
Cc1cc2oc(=O)cc(CSc3nnc(-c4cccs4)o3)c2cc1C(C)C	–	–	24µM	–	–
Cc1c(Cl)cccc1-n1ncc(C(=O)N2CCc3ccccc3C2)c1C1CCN(C(=O)OC(C)(C)C)CC1	·	·	·	–	·
O=C(Cc1cccc([N+](=O)[O-])c1)NCc1nc2cccnc2n1Cc1ccc(F)cc1	·	·	·	–	·
Fc1ccc(Nc2ccnc(-c3ccc4c(c3)OCO4)n2)cc1	·	·	·	39.8µM	·
CCc1nn(CC(=O)N2CCCCC2)c(=O)c2cc3occc3n12	·	·	·	–	·
CCOC(=O)c1noc2ncn(CC(=O)Nc3cccc(Cl)c3)c(=O)c12	·	·	·	–	·
CCOc1ccc(N2C(=O)CC(Sc3nccc(C)n3)C2=O)cc1 (centres undefined)	–	–	26.7µM	–	–
CC(C)=CC[C@@H](O)C1=CC(=O)c2c(O)ccc(O)c2C1=O	·	·	·	1.78µM	·
CCC1=NN2C(=N)/C(=C/c3ccc(OS(=O)(=O)c4ccc(C)cc4)c(OC)c3)C(=O)N=C2S1	–	–	15µM	–	–
Cc1c(C#N)c2ccccc2n1CC(=O)N1CCCC1	–	–	30µM	?	–
Cc1ccccc1NC(=O)COC(=O)Cc1ccsc1	–	–	26.7µM	–	–
CNS(=O)(=O)c1cccc(C(=O)OCC(=O)c2ccc3c(c2)OCCO3)c1	–	–	–	–	–
CC(=O)N1CCCc2ccc(NC(=O)c3ccc(OC(C)C)cc3)cc21	·	·	·	–	·
COC(=O)c1cc(=O)n(CCc2ccc(OC)c(OC)c2)c(=Nc2ccc(F)c(Cl)c2)s1	–	–	–	–	6.31µM
CCOC(=O)Cn1c(=O)n(CC2CCCO2)c2nc(-c3cccc(C)c3)nc(C(N)=O)c21 (centres undefined)	·	·	·	–	·
Cc1cccc(CNc2ccc(S(=O)(=O)N3CCCCC3)cc2)c1	–	–	–	–	–
CC(C)(C)c1cc(/C=C(\C#N)C(N)=S)cc(C(C)(C)C)c1O	?	·	·	35.5µM	·
Cn1c(Oc2ccc(Cl)cc2)nc2c1c(=O)n(Cc1ccc(F)cc1)c(=O)n2C	·	·	·	–	·
COc1cccc(N2CCN(c3ncnc4c3cnn4-c3ccc(C)cc3C)CC2)c1	-93.2	–	–	–	?
CC(C)(C)OC(=O)N1CCC(c2c(C(=O)Nc3ccc4c(c3)OCCO4)cnn2-c2ccc(F)cc2)CC1	·	·	·	–	·
O=C1NC(c2cccc3ccccc23)Nc2ccccc21 (centres undefined)	·	–	–	–	–
CCCN1C(=O)c2ccccc2NC1c1ccc(Cl)c(Cl)c1 (centres undefined)	–	–	21.2µM	?	–
COc1ccc(C(c2c(O)ccc3ccccc23)N2CCOCC2)c(OC)c1 (centres undefined)	–	–	?	70.8µM	–
Cc1c(N(C)S(=O)(=O)c2cccc(C(=O)NCC3CCCO3)c2)c(=O)n(-c2ccccc2)n1C (centres undefined)	–	–	–	–	–
SMILES	TSHR antagonist	PTAP TSG101 blk	PLK1 PBD inh	VDR inh	uPA generation
Cc1nc2c3ccccc3nc(NNC(=O)CCC(=O)NCCN3CCN(c4ccccc4F)CC3)n2n1	–	–	29.9µM	–	–
CC(C)NC(=O)c1cc(-c2ccco2)nn1-c1ccc(Cl)cc1	–	–	–	?	–
CCc1nc(N2CCCC(C)C2)c2oc3ccccc3c2n1 (centres undefined)	–	–	15µM	?	·
Cc1cc2oc(=O)cc(CSc3nnc(C)n3N)c2cc1C(C)C	–	–	–	–	–
CN1CCN(c2ccc(S(=O)(=O)N3CCCCC3)cn2)CC1	–	–	–	–	–
Cc1noc(C)c1C(=O)N1CCC2(CC1)CN(c1cccc(-c3ccccc3)c1)C2	·	·	·	–	·
CCOC(=O)c1c(N)sc(-c2ccccc2)c1C	–	–	19µM	–	–
